Test results from PubChem BioAssay AID488907 (Broad Institute, 2010).
Entries with a potency or affinity are not part of this list. Results filed as inconclusive are left out. The source made the active and inactive calls.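 The calls were made as follows: active = fluorescence drops from fewer live microbes, with half-maximal dose at most ten times the top valid tested dose; inconclusive = flat curve with 30 to 70% inhibition, or poor fit; inactive = the rest, including signal rises.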

assay: Candida growth inhibition combined with fluconazole – CaCi-2 strain, Alamar Blue, dry powder, set 3, dose response (AID 488907); conditions: C. albicans CaCi-2 (fluconazole-resistant clinical isolate) + fluconazole, 48 h; series mostly up to 6 µM

| SMILES | outcome |
| --- | --- |
| O=C(c1ccc(Cl)cc1)N1CCN(c2cnccn2)CC1 | inactive |
| O=C(c1ccc(Cl)cc1)N1CCN(c2cccc(C(F)(F)F)n2)CC1 | inactive |
| Cc1cccc(N2CCN(C(=O)c3ccc(Cl)cc3)CC2)n1 | inactive |
